# According to PubChem BioAssay (EPA / NIEHS):
# Results filed as inconclusive are left out. Activity calls are given as the source filed them. The calls were made as follows: active = hit-call score of the fitted dose curve at least 0.9, where 1 is the maximum; inconclusive = response in the unintended direction; inactive = score below 0.9.
# Assay: ACEA_ER_AUC_viability: ACEA Biosciences xCELLigence Real-Time Cell Analysis on Estrogen Receptor Agonism for Viability (AID 2283782);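 also: hit means loss of impedance signal meaning reduced cell growth or viability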
# Procedure, shortened: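 Viability endpoint: reduced impedance area under the curve relative to DMSO, recorded by real-time electrode sensing over ~80 h of continuous exposure. Duplicate plates of T47D in hormone-depleted medium; eight concentrations, 1:4 dilutions, 100 uM maximum.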
SMILES,outcome,AC50
CS(C)=O,inactive,–
CC(C)=CCCC(C)CC(=O)O (stereo not drawn),inactive,–
CCOC(=O)CN,inactive,–
CCCCCC(C=O)=Cc1ccccc1,–,80 µM (active)
CCCC(=O)OCCc1ccccc1,–,25.7 µM (active)
CCOC(=O)C(C#N)=C(c1ccccc1)c1ccccc1,inactive,–
CC(C)(CO)[C@@H](O)C(=O)NCCC(=O)O,inactive,–
CCOC(=O)CCc1ccccc1,inactive,–
CC=CC=CCOC(=O)C(C)C,–,76.8 µM (active)
CC(=O)Nc1ccc(C(=O)CCl)cc1,–,21.5 µM (active)
CC(=O)CC(=O)Nc1ccc(C)cc1C,inactive,–
CC1=CC[C@@]23C[C@@H]1C(C)(C)[C@@H]2CC[C@H]3C,–,78.5 µM (active)
O=CCc1ccccc1,–,78.6 µM (active)
NC1CCCCC1N (stereo not drawn),–,77.1 µM (active)
CC(=O)C(C)O (stereo not drawn),inactive,–
CC(C)(C)c1ccc(C(=O)O)cc1,–,50 µM (active)
COC(=O)C=C(C)CCC=C(C)C,inactive,–
COc1ccc(CCC(C)=O)cc1,inactive,–
C=C(C)C1CC=C(C)C(=O)C1 (stereo not drawn),–,68.2 µM (active)

SMILES,outcome,AC50
CC=Cc1ccc(OCC)c(O)c1,inactive,–
C=C(C)C(=O)OCC(CC)(COC(=O)C(=C)C)COC(=O)C(=C)C,inactive,–
OCC(O)c1ccccc1 (stereo not drawn),inactive,–
CC1(C)CCC[C@]2(C)[C@H]3CCO[C@]3(C)CC[C@@H]12,–,76.2 µM (active)
O=C(O)c1ccc(O)cc1,inactive,–
CN1CCOCC1,inactive,–
CCN(CC)C(=O)N(CC)CC,inactive,–
c1ccc(CN(Cc2ccccc2)Cc2ccccc2)cc1,–,89 µM (active)
CCOC(=O)C1OC1c1ccccc1 (stereo not drawn),inactive,–
O=C(CS)OCCOC(=O)CS,–,82.2 µM (active)
CCCCCCCCCCCCCCN(CCO)CCO,–,7.2 µM (active)
CC(C)c1ccccc1O,inactive,–
CCCCCCC(C)(C)S,inactive,–
COC(C)(C)CC(C)=O,inactive,–
CCC1CCCCC1,–,75.8 µM (active)
CCN(CCC#N)c1ccc(N=Nc2ccc([N+](=O)[O-])cc2)cc1,inactive,–
O=P(O)(O)O,inactive,–
O=C1CCCC=CCCCCCCCCCC1,–,84.1 µM (active)
ClC(c1ccccc1)(c1ccccc1)c1ccccc1,–,82.6 µM (active)
